# Experimental data taken from paper PMC5540273 (PLoS ONE, 2017).
# “And” between values parts separate entries of the source, which are not always exact repeats. Equal values may be shown once. Read-outs that look alike come from different tables or passages of the source.
# Key:
# BLK = conditions: concentration: 1 μM, replicates: in singlicate, n = 1
# BMPR1A = conditions: concentration: 1 μM, replicates: in singlicate; n = 1
# BMPR1B = conditions: concentration: 1 μM, replicates: in singlicate; n = 1
# BMPR2 = conditions: concentration: 1 μM, replicates: in singlicate, n = 1
# BMX = conditions: concentration: 1 μM, replicates: in singlicate; n = 1
# BRAF = conditions: concentration: 1 μM, replicates: in singlicate, n = 1
# BRK = system: T1, BRK; conditions: concentration: 1 μM, replicates: in singlicate, n = 1
# T1 construct: gene PTK6
# BRSK1 = conditions: concentration: 1 μM, replicates: in singlicate, n = 1
# BRSK2 = conditions: concentration: 1 μM, replicates: in singlicate, n = 1
# BTK = conditions: concentration: 1 μM, replicates: in singlicate, n = 1
# BUB1 = conditions: concentration: 1 μM, replicates: in singlicate, n = 1
# CAMK1B = conditions: concentration: 1 μM, replicates: in singlicate, n = 1
# CAMK1D = conditions: concentration: 1 μM, replicates: in singlicate, n = 1
# CAMK1G = conditions: concentration: 1 μM, replicates: in singlicate, n = 1
# CAMK1 = conditions: concentration: 1 μM, replicates: in singlicate, n = 1
# CAMK2A = conditions: concentration: 1 μM, replicates: in singlicate; n = 1
# CAMK2B = conditions: concentration: 1 μM, replicates: in singlicate; n = 1
# CAMK2D = conditions: concentration: 1 μM, replicates: in singlicate; n = 1
# CAMK2G = conditions: concentration: 1 μM, replicates: in singlicate; n = 1
# CAMK4 = conditions: concentration: 1 μM, replicates: in singlicate, n = 1
# 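Further: KINOMEscan kinase panel screen.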
compound,measurement,setting,value
Cc1ccc(NC(=O)c2ccnc(N3CCN(C)CC3)c2)cc1-c1ccc(C(=O)NCC2CC2)cc1 [GW775604],%Inh,BLK,0%
same,%Inh,BMPR1A,0%
same,%Inh,BMPR1B,0%
same,%Inh,BMPR2,0%
same,%Inh,BMX,0%
same,%Inh,BRAF,0%
same,%Inh,BRK,0%
same,%Inh,BRSK1,0%
same,%Inh,BRSK2,0%
same,%Inh,BTK,0%
same,%Inh,BUB1,0%
same,%Inh,CAMK1B,0%
same,%Inh,CAMK1D,0%
same,%Inh,CAMK1G,0%
same,%Inh,CAMK1,0%
same,%Inh,CAMK2A,0%
same,%Inh,CAMK2B,0%
same,%Inh,CAMK2D,0%
same,%Inh,CAMK2G,0%
same,%Inh,CAMK4,0%
CSc1ccc(-c2cc3ncnc(SCC(=O)O)c3s2)cc1,%Inh,BLK,10%
same,%Inh,BMPR1A,0%
same,%Inh,BMPR1B,0%
same,%Inh,BMPR2,0%
same,%Inh,BMX,0%
same,%Inh,BRAF,0%
same,%Inh,BRK,4%
same,%Inh,BRSK1,6%
same,%Inh,BRSK2,10%
same,%Inh,BTK,0%
same,%Inh,BUB1,24%
same,%Inh,CAMK1B,0%
same,%Inh,CAMK1D,0%
same,%Inh,CAMK1G,0%
same,%Inh,CAMK1,0%
same,%Inh,CAMK2A,0%
same,%Inh,CAMK2B,0%
same,%Inh,CAMK2D,0%
same,%Inh,CAMK2G,0%
same,%Inh,CAMK4,3%
NS(=O)(=O)CCc1cccc(Nc2nccc(-c3c(-c4cccc(NC(=O)c5c(F)cccc5F)c4)nn4ccccc34)n2)c1 [GSK336735],%Inh,BLK,99.7%
same,%Inh,BMPR1A,0%
same,%Inh,BMPR1B,0%
same,%Inh,BMPR2,0%
same,%Inh,BMX,94.6%
same,%Inh,BRAF,89%
same,%Inh,BRK,96%
same,%Inh,BRSK1,8%
same,%Inh,BRSK2,20%
same,%Inh,BTK,94.6%
same,%Inh,BUB1,77%
same,%Inh,CAMK1B,0%
same,%Inh,CAMK1D,29%
same,%Inh,CAMK1G,0%
same,%Inh,CAMK1,53%
same,%Inh,CAMK2A,0%
same,%Inh,CAMK2B,0%
same,%Inh,CAMK2D,4%
same,%Inh,CAMK2G,14%
same,%Inh,CAMK4,0%
Cl.Cl.Cl.Fc1ccc(-c2ncn(C3CCNCC3)c2-c2ccnc(Nc3ccccc3)n2)cc1 [SB-238039],%Inh,BLK; 1 µM,56% and 27%
same,%Inh,BMPR1A,0%
same,%Inh,BMPR1B,0%
same,%Inh,BMPR2; 1 µM,42% and 11%
same,%Inh,BMX,0%
same,%Inh,BRAF; 1 µM,19% and 0%
same,%Inh,BRK; 1 µM,0% and 19%
same,%Inh,BRSK1; 1 µM,0% and 29%
same,%Inh,BRSK2; 1 µM,7% and 9%
same,%Inh,BTK; 1 µM,0% and 9%
same,%Inh,BUB1; 1 µM,88% and 65%
same,%Inh,CAMK1B; 1 µM,0% and 42%
same,%Inh,CAMK1D; 1 µM,0% and 9%
same,%Inh,CAMK1G; 1 µM,9% and 0%
same,%Inh,CAMK1; 1 µM,7% and 0%
same,%Inh,CAMK2A,0%
same,%Inh,CAMK2B,0%
same,%Inh,CAMK2D,0%
same,%Inh,CAMK2G,0%
same,%Inh,CAMK4; 1 µM,18% and 26%
CN(C(=O)c1ccc(-c2cc(-c3c[nH]nc3-c3ccccn3)ccn2)cc1)C1CCOCC1 [GW810083],%Inh,BLK,22%
same,%Inh,BMPR1A,0%
same,%Inh,BMPR1B,0%
same,%Inh,BMPR2,24%
same,%Inh,BMX,0%
same,%Inh,BRAF,0%
same,%Inh,BRK,4%
same,%Inh,BRSK1,3%
same,%Inh,BRSK2,8%
same,%Inh,BTK,16%
same,%Inh,BUB1,0%
same,%Inh,CAMK1B,41%
same,%Inh,CAMK1D,20%
same,%Inh,CAMK1G,0%
same,%Inh,CAMK1,0%
same,%Inh,CAMK2A,0%
same,%Inh,CAMK2B,0%
same,%Inh,CAMK2D,0%
same,%Inh,CAMK2G,17%
same,%Inh,CAMK4,20%
O=C1NC(=O)C(N2CCc3ccccc32)=C1c1cccc(Cl)c1 [SB-408010],%Inh,BLK,0%
same,%Inh,BMPR1A,23%
same,%Inh,BMPR1B,0%
same,%Inh,BMPR2,4%
same,%Inh,BMX,26%
same,%Inh,BRAF,3%
same,%Inh,BRK,0%
same,%Inh,BRSK1,0%
same,%Inh,BRSK2,0%
same,%Inh,BTK,23%
same,%Inh,BUB1,0%
same,%Inh,CAMK1B,0%
same,%Inh,CAMK1D,17%
same,%Inh,CAMK1G,0%
same,%Inh,CAMK1,24%
same,%Inh,CAMK2A,0%
same,%Inh,CAMK2B,0%
same,%Inh,CAMK2D,10%
same,%Inh,CAMK2G,0%
same,%Inh,CAMK4,1%
O=c1cc(N2CCOCC2)nc2n(Cc3cccc(F)c3)ccn12 [GSK2297430],%Inh,BLK,32%
same,%Inh,BMPR1A,0%
same,%Inh,BMPR1B,0%
same,%Inh,BMPR2,0%
same,%Inh,BMX,12%
same,%Inh,BRAF,6%
same,%Inh,BRK,23%
same,%Inh,BRSK1,0%
same,%Inh,BRSK2,0%
same,%Inh,BTK,0%
same,%Inh,BUB1,0%
same,%Inh,CAMK1B,4%
same,%Inh,CAMK1D,15%
same,%Inh,CAMK1G,0%
same,%Inh,CAMK1,4%
same,%Inh,CAMK2A,0%
same,%Inh,CAMK2B,0%
same,%Inh,CAMK2D,0%
same,%Inh,CAMK2G,13%
same,%Inh,CAMK4,11%
O=C(NCCNc1ccnc(Nc2ccc(F)cc2)n1)Nc1ccccc1F [GSK1379880],%Inh,BLK,6%
same,%Inh,BMPR1A,0%
same,%Inh,BMPR1B,0%
same,%Inh,BMPR2,0%
same,%Inh,BMX,0%
same,%Inh,BRAF,0%
same,%Inh,BRK,6%
same,%Inh,BRSK1,0%
same,%Inh,BRSK2,0%
same,%Inh,BTK,0%
same,%Inh,BUB1,31%
same,%Inh,CAMK1B,0%
same,%Inh,CAMK1D,0%
same,%Inh,CAMK1G,0%
same,%Inh,CAMK1,0%
same,%Inh,CAMK2A,0%
same,%Inh,CAMK2B,0%
same,%Inh,CAMK2D,0%
same,%Inh,CAMK2G,0%
same,%Inh,CAMK4,0%
Cc1nnc(-c2ccc3occ(-c4ccc(C(C)O)cc4)c3c2)o1 (centres unmarked),%Inh,BLK,2%
same,%Inh,BMPR1A,2%
same,%Inh,BMPR1B,23%
same,%Inh,BMPR2,2%
same,%Inh,BMX,44%
same,%Inh,BRAF,1%
same,%Inh,BRK,0%
same,%Inh,BRSK1,10%
same,%Inh,BRSK2,13%
same,%Inh,BTK,0%
same,%Inh,BUB1,9%
same,%Inh,CAMK1B,0%
same,%Inh,CAMK1D,0%
same,%Inh,CAMK1G,0%
same,%Inh,CAMK1,12%
same,%Inh,CAMK2A,3%
same,%Inh,CAMK2B,0%
same,%Inh,CAMK2D,6%
same,%Inh,CAMK2G,11%
same,%Inh,CAMK4,0%
N#Cc1c(N2CCOCC2)sc(-c2ccn[nH]2)c1-c1ccc(Cl)cc1,%Inh,BLK,0%
same,%Inh,BMPR1A,21%
same,%Inh,BMPR1B,0%
same,%Inh,BMPR2,17%
same,%Inh,BMX,14%
same,%Inh,BRAF,0%
same,%Inh,BRK,8%
same,%Inh,BRSK1,0%
same,%Inh,BRSK2,18%
same,%Inh,BTK,8%
same,%Inh,BUB1,13%
same,%Inh,CAMK1B,12%
same,%Inh,CAMK1D,19%
same,%Inh,CAMK1G,72%
same,%Inh,CAMK1,24%
same,%Inh,CAMK2A,0%
same,%Inh,CAMK2B,0%
same,%Inh,CAMK2D,47%
same,%Inh,CAMK2G,0%
same,%Inh,CAMK4,4%
